Experimental data reported in PubChem BioAssay (NCATS).
Results filed as inconclusive are left out. Activity calls are given as the source filed them. The call rests on the fitted dose curve; in most records, active means well fitted curve in the direction sought with a large enough effect; inconclusive means small, poorly fitted or top-dose-only effect, or another doubt; inactive means no such curve, though single readings can be large; an effect the other way counts as inactive or inconclusive.

Columns and labels:
[1] = Confirmatory screen GU Rhodamine qHTS for Zika virus inhibitors qHTS (AID 1347157); further: nearly all actives have a fitted effect of over 70% in size; further: potency means the concentration at half of the fitted maximal effect
Summary of the method: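 Percent inhibition derives from the 15-min fluorescence change (ex 480, em 540 nm), normalized to no-enzyme and no-inhibitor wells. Reactions contained 25 nM NS2B-NS3 complex and 1.5 microM substrate in 10 mM Tris-HCl pH 8.0.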

[2] = Confirmatory screen NINDS Rhodamine qHTS for Zika virus inhibitors (AID 1347161); further: nearly all actives have a fitted effect of over 60% in size; further: potency means the concentration at half of the fitted maximal effect
Summary of the method: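 qHTS dose-response: 25 nM linked protease, pH 8.0 Tris/Tween buffer, cpd titration, 15 min RT preinc, 1.5 microM Rhod110 peptide, 15 min reaction (~15% conversion), Ex480/Em540; 4-parameter Hill fit.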

[3] = Tertiary RLuc qRT-PCR qHTS assay for Zika virus inhibitors (AID 1347169); further: nearly all actives have a fitted effect of over 55% in size; further: potency means the concentration at half of the fitted maximal effect
Summary of the method: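 Orthogonal cell-based readout: luminescence measured 1-1.5 hrs after adding live-cell Renilla substrate to Vero cells that had been infected with ZIKV-RLuc (MOI 1-2) post-compound, incubated 48-72 hrs at 37 degrees C.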

[4] = tested on: Zika virus NS2B-NS3 protease (linked construct); experiment: Confirmatory screen NINDS AMC qHTS for Zika virus inhibitors (AID 1347152); further: potency means the concentration at half of the fitted maximal effect; nearly all actives have a fitted effect of over 70% in size
Summary of the method: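 IC50s from 4-parameter Hill fits of percent inhibition, based on AMC fluorescence gain (340/450 nm) over 15 min with 10 microM Bz-Nle-KRR-AMC. Enzyme: 1 nM linked NS2B-NS3 in Tris-HCl pH 8.0; 15-min compound preincubation.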

[5] = tested on: Zika virus NS2B-NS3 protease (unlinked complex); experiment: Confirmatory screen GU AMC qHTS for Zika virus inhibitors (AID 1347153);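 further: enzyme at 25 nM with substrate at 10 µM below its Km of 18.3 µM; potency means the concentration at half of the fitted maximal effect; nearly all actives have a fitted effect of over 70% in size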
Summary of the method: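 Noncovalent NS2B hydrophilic domain/NS3 protease complex (25 nM) in 10 mM Tris-HCl pH 8.0, 0.01% Tween 20 was preincubated 15 min at room temperature with compounds. Then 10 µM AMC substrate (Km 18.3 µM) was added; fluorescence was read over 15 min and fitted to a 4-parameter Hill equation.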

[6] = ZIKV-mCherry secondary qHTS for Zika virus inhibitors (AID 1347158); further: top concentration of the series differs between compounds
Summary of the method: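 Vero cells (5,000/well) were given compound, then infected with ZIKV-mCherry at MOI 1 for 48–72 h at 37 °C. After PFA fixation and Hoechst staining, imaging gave percent mCherry-positive cells. The positivity threshold was RFU above 450, 3 SD over negative controls.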

[7] = tested on: Zika virus NS2B-NS3 protease (unlinked complex); experiment: Primary screen GU Rhodamine qHTS for Zika virus inhibitors: Unlinked NS2B-NS3 protease assay (AID 1347159); further: nearly all actives have a fitted effect of over 60% in size; further: potency means the concentration at half of the fitted maximal effect
Summary of the method: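 Noncovalent NS2B hydrophilic domain–NS3 protease domain complex (25 nM) preincubated 15 min at room temperature with compounds (up to 114 microM) in 10 mM Tris-HCl pH 8.0, 0.01% Tween 20; 1.5 microM Rhodamine110 substrate added, fluorescence change over 15 min fitted to Hill equation.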

[8] = tested on: Zika virus NS2B-NS3 protease (linked construct); experiment: Primary screen NINDS Rhodamine qHTS for Zika virus inhibitors (AID 1347160); further: potency means the concentration at half of the fitted maximal effect; nearly all actives have a fitted effect of over 55% in size
Summary of the method: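 Purified linked NS2B-NS3 protease (NS2B hydrophilic domain joined to NS3 protease by flexible linker), 25 nM in 10 mM Tris-HCl pH 8.0, 0.01% Tween 20. Compounds titrated, 15 min preincubation at room temperature; 1.5 microM Rhodamine110 substrate, FITC fluorescence change over 15 min.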

[9] = tested on: Zika virus NS2B-NS3 protease (linked); experiment: 384 well plate NINDS AMC confirmatory qHTS for Zika virus inhibitors (AID 1347163); further: nearly all actives have a fitted effect of over 50% in size; further: potency means the concentration at half of the fitted maximal effect
Summary of the method: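 Linked NS2B-NS3 protease (final 5 nM, 30 nM or 60 nM) was preincubated with compounds (final up to 1 mM) for ~15 minutes. Ac-VKTGKR-AMC substrate (final 30 microM) then reacted for 25 minutes at room temperature in the dark. Fluorescence (ex 355/em 460 nm) was normalized to no-enzyme and no-inhibitor controls.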

[10] = tested on: Zika virus NS2B-NS3 protease (linked construct); experiment: 384 well plate NINDS Rhodamine confirmatory qHTS for Zika virus inhibitors (AID 1347164);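 further: fluorescence from protease cleavage of Ac-LKRR-rhodamine 110 substrate; nearly all actives have a fitted effect of over 65% in size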; further: potency means the concentration at half of the fitted maximal effect
Summary of the method: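 Fluorescence at 485/538 nm was measured 25 minutes after adding 10 microM Ac-LKRR-Rd substrate, in the dark at room temperature. The protease (5, 30 or 60 nM final) had been preincubated ~15 minutes with compound; aprotinin as control.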

[11] = Vero cells viability qHTS for Zika virus inhibitors (AID 1347167)
Summary of the method: (§1)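 Counter-screen for cytotoxicity of hits from NS2B-NS3 protease qHTS. Overnight-attached cells (2.5 x 10^5 cells/mL, DMEM/4% FBS) were dosed in titration, incubated 24 to 48 hours, then assayed by CellTiter Glo.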

[12] = HepG2 cells viability qHTS for Zika virus inhibitors (AID 1347168)
Summary of the method: as §1

SMILES	Potency [1]	Potency [2]	Potency [3]	Potency [4]	Potency [5]	Potency [6]	Potency [7]	Potency [8]	Potency [9]	Potency [10]	outcome [11]	outcome [12]
O=S(=O)(c1ccccc1)c1cnc2c(N3CCNCC3)cccc2c1	inactive	inactive	inactive									
O=C(O)Cc1ccc2oc(-c3ccc(NC(=O)/C=C/c4ccc(Br)cc4)c(F)c3)nc2c1	3.12 µM (active)	2.21 µM (active)	inactive	15.6 µM (active)	13.9 µM (active)	inactive	3.16 µM (active)	3.16 µM (active)	inactive	inactive	inactive	inactive
OCC(CO[C@@H]1O[C@H](CO)[C@@H](O)[C@H](O)[C@H]1O)c1ccc2c(c1)OCO2 (stereo partly drawn)							inactive					
O=C(Nc1ccc(S(=O)(=O)Nc2nccs2)cc1)C(c1ccccc1)c1ccccc1	6.98 µM (active)	4.41 µM (active)	20.8 µM (active)			inactive	6.31 µM (active)	7.08 µM (active)	inactive	50.1 µM (active)	inactive	inactive
C=CC/C=C\C/C=C\CCCCCCCc1cccc(O)c1C(=O)O	4.32 µM (active)	2.73 µM (active)	inactive	10.9 µM (active)	6.85 µM (active)		8.91 µM (active)	3.98 µM (active)	44.7 µM (active)	inactive	inactive	inactive
O=C(O)/C=C/c1ccc(-c2ccc(O)c(C34CC5CC(CC(C5)C3)C4)c2)cc1	1.11 µM (active)	1.24 µM (active)	0.415 µM (active)	35 µM (active)	44.1 µM (active)		2.24 µM (active)	2.24 µM (active)	inactive	3.55 µM (active)		inactive
CC1=C(C(=O)OCc2ccccc2)C(c2ccc(-c3ccccc3)cc2)NC(=O)N1CCCCCC(=O)O (stereo not drawn)	2.48 µM (active)	2.48 µM (active)	23.4 µM (active)	22.1 µM (active)	31.2 µM (active)		3.16 µM (active)	7.94 µM (active)	3.55 µM (active)	0.631 µM (active)	inactive	inactive
